Screens: PubChem BioAssay, National Center for Advancing Translational Sciences (NCATS)
SNCA viab count = reduces viability of HEK-293 SNCA reporter cells. HEK-293-SNCA-luc viability, GF-AFC fluorescence, 24 h. Potency, µM (highest dose often 57.1 µM), actives largely listed as cytotoxic. hit rate 0.12% among 150,000; note: nearly all actives have a fitted effect of over 30% in size
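Cytotoxicity counterscreen: after 24 h compound treatment of genome-edited SNCA-luciferase HEK-293 cells, live-cell protease substrate GF-AFC read by fluorescence after 30 min; activity scaled between DMSO (0%) and medium-only (-100%), curves Hill-fitted.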
NIH3T3 tox = kills NIH 3T3 cells; hit rate 4.3% among 94,000; NIH 3T3 viability, CellTiter-Glo ATP luminescence, 48-72 h; Potency, µM (top dose mostly 96.7 µM), hits mostly inhibitors; note: nearly all actives have a fitted effect of over 55% in size
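Cytotoxicity is measured as loss of cellular ATP: NIH 3T3 cells (400/well) are exposed to compound for 48 or 72 hr at 37 °C, then CellTiter-Glo luminescence is imaged after 10 min at room temperature.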
IP6K1 inhibitor = blocks human inositol hexakisphosphate kinase 1. Q92551. IP6K1 kinase, ADP-Glo luminescence, 2 h; stronger effect = lower value. activity change, % (series mostly up to about 58 µM). hit rate 0.81% among 140,000. AID 1645851; in the data active = activity change below about -25%
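ADP-Glo luminescence measures ADP made by human IP6K1 during a 2 h RT reaction with ATP/IP6 (mix at 1.3 mM/130 uM); top library doses 57.5 and 19.1 uM final.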
Luciferase inh = inhibitors of firefly (Photinus pyralis) luciferase; P08659; purified P. pyralis luciferase, luminescence, biochemical; Potency, µM (highest dose often 115 µM), usual class: inhibitors; hit rate 2.5% among 76,000; AID 1347043; note: nearly all actives have a fitted effect of over 65% in size
Target sequence (P08659 whole entry, looked up): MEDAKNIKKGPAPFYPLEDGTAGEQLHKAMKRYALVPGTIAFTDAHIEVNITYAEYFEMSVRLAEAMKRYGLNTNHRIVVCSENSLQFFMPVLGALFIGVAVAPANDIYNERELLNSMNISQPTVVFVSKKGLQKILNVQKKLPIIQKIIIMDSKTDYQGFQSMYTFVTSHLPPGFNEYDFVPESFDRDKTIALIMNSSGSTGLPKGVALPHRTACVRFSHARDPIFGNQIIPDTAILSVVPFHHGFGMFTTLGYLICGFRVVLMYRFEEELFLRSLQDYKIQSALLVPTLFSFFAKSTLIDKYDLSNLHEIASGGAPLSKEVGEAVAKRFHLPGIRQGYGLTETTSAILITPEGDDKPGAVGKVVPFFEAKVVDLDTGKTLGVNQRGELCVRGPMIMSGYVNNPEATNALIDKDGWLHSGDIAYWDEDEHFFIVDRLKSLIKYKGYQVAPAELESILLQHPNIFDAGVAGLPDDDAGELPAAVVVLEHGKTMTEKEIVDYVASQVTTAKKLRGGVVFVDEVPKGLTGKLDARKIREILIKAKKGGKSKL
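Luminescence read by CCD imaging after purified firefly luciferase (10nM final) was added to substrate buffer holding 10uM D-luciferin and 10uM ATP, pH 7.5, pre-dosed with compound.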
HEK293 tox = HEK 293 cell cytotoxicity. Potency, µM (doses to about 115 µM), usual class: inhibitors. HEK 293 viability, ATP luminescence (CellTiter-Glo), 48-72 h. hit rate 6.6% among 94,000; note: nearly all actives have a fitted effect of over 60% in size
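Viability of HEK 293 cells, plated at 250 cells/well, was judged by cellular ATP after compound treatment for 48 or 72 hr. Luminescence was imaged 10 min after CellTiter-Glo addition at room temperature.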
SNCA expr inhib = SNCA gene expression inhibition | Potency, µM (highest dose often 57.2 µM), most hits filed as inhibitors | HEK-293 SNCA-luciferase knock-in, luminescence, 24 h | hit rate 0.17% among 140,000; note: nearly all actives have a fitted effect of over 45% in size
Of the large screens only hits and unclear results are named; the others gave an inactive call; ! = not confirmed by another sample. A selection: hits, their analogues and other compounds. The true share with any hit is near 7.3%. Unless noted, calls come from the whole dose curve; as a rule, active = well fitted curve in the direction sought with a large enough effect; inconclusive = small, poorly fitted or top-dose-only effect, or another doubt; inactive = no such curve, though single readings can be large; an effect the other way counts as inactive or inconclusive.

C=CCNC(=O)c1coc(COc2ccc3ccc(OC)cc3c2)n1	NIH3T3 tox inconclusive, HEK293 tox 45µM
COc1ccc2[nH]c(C(=O)N3CCC4(CC3)CC(c3nc(C)no3)N(C)C4)cc2c1 (configuration not stated)	HEK293 tox inconclusive
O=C(Nc1ccc(F)cc1)c1cc(-c2ccc[nH]2)n[nH]1	Luciferase inh 5µM
CN(Cc1ccc(F)cc1)Cc1cnc(S(C)(=O)=O)n1CCCc1ccccc1	NIH3T3 tox inconclusive, HEK293 tox 20µM, SNCA expr inhib inconclusive
C=C(C)C(=O)O[C@H]1C[C@@](C)(O)C2(O)CCC(C)(/C=C3/OC(=O)C(COC)=C31)O2 (some centres not stated)	SNCA viab count 15µM (no result: NIH3T3 tox, Luciferase inh, HEK293 tox, SNCA expr inhib)
OC(c1nc(Nc2cccc(F)c2)n[nH]1)C1CC1 (configuration not stated)	NIH3T3 tox 112µM, Luciferase inh inconclusive
Cc1nc(CNC(=O)c2ccc3oc(-c4cccc(F)c4)nc3c2)cs1	Luciferase inh 32µM, HEK293 tox inconclusive
O=C(NCc1cccs1)C1CCCN(Cc2cccc(-c3ccsc3)c2)C1 (configuration not stated)	NIH3T3 tox inconclusive, HEK293 tox 39.8µM, SNCA expr inhib inconclusive (no result: Luciferase inh)
Cc1ccc(-c2nnc3ccc(N(C)CCN(C)C)nn23)nc1	NIH3T3 tox inconclusive
COc1ccc(C(=O)N[C@@H]2CN(Cc3cccnc3)C[C@H]2CN(C)C)cc1F	NIH3T3 tox inconclusive, HEK293 tox inconclusive
Cc1ccc(NC(=O)Nc2ccccc2)c(=O)n1CC(=O)NC1CCCCC1	none
CN1Cc2ccc(NCc3ccccc3)nc2C(C)(C(=O)NCc2cccs2)C1 (configuration not stated)	NIH3T3 tox 79µM, HEK293 tox inconclusive
Cc1cc(NC(=O)c2ccc3c(c2)OCCN(C2CCC2)C3)ccc1F	NIH3T3 tox inconclusive, Luciferase inh 22µM, HEK293 tox inconclusive
COc1cccc(-c2ccc(CN3CCCC3C(=O)NCc3ccc(F)cc3)cc2)c1 (configuration not stated)	NIH3T3 tox inconclusive, HEK293 tox inconclusive (no result: Luciferase inh)
CC1(C(=O)NCCCn2ccnc2)CCc2cnc(NCc3ccccc3)nc21 (configuration not stated)	NIH3T3 tox 32µM, SNCA expr inhib inconclusive
COc1ccc(-c2cccc(C(=O)N3CCOCC3)c2)nn1	none (no result: SNCA viab count, Luciferase inh, SNCA expr inhib)
COc1cccc(CN(C)Cc2cccc(C(F)(F)F)c2)c1	HEK293 tox inconclusive (no result: Luciferase inh)
CC#CCn1cc2c3c(cccc31)[C@H](CC(C)C)N[C@H](C(=O)N1CCN(CCOC)CC1)C2	NIH3T3 tox inconclusive, HEK293 tox inconclusive
CN1CCC(OC2CCN(C(=O)CCCc3ccccc3)CC2)CC1	Luciferase inh 28µM
Cc1ccc(C(=O)N2CCN(C(=O)c3nc4cccnc4n(CCc4ccccc4)c3=O)CC2)cc1	HEK293 tox inconclusive (no result: Luciferase inh)
COc1cc(Cl)ccc1C(=O)N1CCC2(CC1)NC(=O)N(c1ccc(F)cc1)N2	NIH3T3 tox inconclusive, HEK293 tox 13µM
CN(C(=O)c1cnc2n1CCN(CCc1ccccc1)CC2)c1ccccc1	NIH3T3 tox inconclusive, HEK293 tox inconclusive
CCN(Cc1noc(C2CCC2)n1)C(=O)C(C)Oc1ccc2ccccc2c1 (configuration not stated)	HEK293 tox 35µM
COc1ccccc1-c1ccc(C(=O)N2CCC(NC(=O)Cc3cccc(Cl)c3)CC2)cc1	NIH3T3 tox 16µM, HEK293 tox 16µM!, SNCA expr inhib inconclusive (no result: Luciferase inh)
O=C(NC1CCCc2c1[nH]c1ccccc21)c1ccccc1 (configuration not stated)	NIH3T3 tox inconclusive, HEK293 tox inconclusive
